Assay results reported in PubChem BioAssay (NCI).
Several values for one entry are separate records, joined by “and”; a condition that tells them apart may be missing. Identical values can stand only once. About 83,000 compounds went through this panel and 20% of them were active in at least one assay; those are over-represented in the sample as a whole.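 Negative percent growth values reflect cell death: -40 means 40% of the cells present at the start died, and -100 means all died.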 Activity calls are given as the source filed them. How the source made its calls: active means growth percent below 10; inactive means the rest.

Experiments:
Assay in all cases: NCI-60 one-dose screen, 48 h (100 = growth as untreated, 0 = no growth, -100 = all killed)
Conditions in all cases: 10 µM unless noted
NCI-H23 lung = tested on: NCI-H23 lung
NCI-H226 lung = tested on: NCI-H226 lung
NCI-H322M lung = tested on: NCI-H322M lung
HOP-62 NSCLC = tested on: HOP-62 NSCLC
NCI-H460 lung = tested on: NCI-H460 lung
HOP-92 NSCLC = tested on: HOP-92 NSCLC
NCI-H522 lung = tested on: NCI-H522 lung
A549/ATCC NSCLC = tested on: A549/ATCC NSCLC
786-0 renal = tested on: 786-0 renal
COLO 205 colon = tested on: COLO 205 colon
DU-145 prostate = tested on: DU-145 prostate
K-562 leukemia = tested on: K-562 leukemia
MALME-3M melanoma = tested on: MALME-3M melanoma
MDA-MB-231 breast = tested on: MDA-MB-231 breast
RXF 393 renal = tested on: RXF 393 renal
SF-268 CNS = tested on: SF-268 CNS
SF-295 CNS = tested on: SF-295 CNS
SF-539 CNS = tested on: SF-539 CNS
UACC-257 melanoma = tested on: UACC-257 melanoma
M14 melanoma = tested on: M14 melanoma

Measured: growth

Cc1n[nH]c(=O)n(/N=C\c2c[nH]c3ccccc23)c1=O
inactive: NCI-H23 lung 102% | NCI-H226 lung 103% | NCI-H322M lung 94.2% | HOP-62 NSCLC 96.1% | NCI-H460 lung 107% | HOP-92 NSCLC 84.2% | NCI-H522 lung 94.1% | A549/ATCC NSCLC 93.1% | 786-0 renal 123% | COLO 205 colon 104% | DU-145 prostate 118% | K-562 leukemia 93.7% | MALME-3M melanoma 97% | MDA-MB-231 breast 123% | RXF 393 renal 96.3% | SF-268 CNS 99.6% | SF-295 CNS 102% | SF-539 CNS 104% | UACC-257 melanoma 104% | M14 melanoma 121%

CNc1ccc2nc3ccc(=[N+](C)C)cc-3sc2c1
inactive: NCI-H226 lung 63% and 51.4% | NCI-H322M lung 30.7% and 28.1% | 786-0 renal 37.7% and 20.6% | RXF 393 renal 58.3% and 32.9%
36.4% (inactive) and -4.83% (active): HOP-92 NSCLC
8.78% (active) and 22.8% (inactive): K-562 leukemia
active: NCI-H23 lung 1.76% and -7.91% | HOP-62 NSCLC 7.64% and 7.54% | NCI-H522 lung -19.9% and 8.62% | A549/ATCC NSCLC 3.27% and 5.26% | COLO 205 colon -22.3% and -30.4% | MALME-3M melanoma -28.2% and -24.3% | MDA-MB-231 breast 4.03% and -13.7% | SF-268 CNS 5.13% and 2.8% | SF-295 CNS -7.68% and 7.95% | SF-539 CNS -6.95% and -15.6% | UACC-257 melanoma -22.2% and -27.4% | M14 melanoma 3.79% and -23.3%
42.4% (inactive) and 7.81% (active): DU-145 prostate
9.72% (active) and 11.9% (inactive): NCI-H460 lung

CC(=O)NC(Cc1ccccc1)C(=O)Oc1ccc2ccccc2c1 (stereo not given)
inactive: NCI-H23 lung 95.9% and 86.5% | NCI-H226 lung 101% and 106% | NCI-H322M lung 124% and 108% | HOP-62 NSCLC 96.9% and 94.7% | NCI-H460 lung 106% and 107% | HOP-92 NSCLC 78% and 84.9% | NCI-H522 lung 98.2% | A549/ATCC NSCLC 94.7% and 102% | 786-0 renal 110% | COLO 205 colon 93.3% and 105% | DU-145 prostate 107% and 109% | K-562 leukemia 106% and 113% | MALME-3M melanoma 109% | MDA-MB-231 breast 104% and 103% | RXF 393 renal 113% and 115% | SF-268 CNS 100% | SF-295 CNS 113% | SF-539 CNS 91.6% and 90% | UACC-257 melanoma 104% and 116% | M14 melanoma 109% and 118%

COC(=O)[C@H]1CCCN1C(=O)C1CCCN1C(=O)[C@@H](Cc1ccccc1)NC(=S)Nc1cc(C(F)(F)F)cc(C(F)(F)F)c1 (stereo not given in full)
inactive: NCI-H23 lung 108% and 96.5% | NCI-H226 lung 105% and 87.6% | NCI-H322M lung 142% and 88.4% | HOP-62 NSCLC 105% and 97.9% | NCI-H460 lung 102% and 94.5% | HOP-92 NSCLC 111% and 84.9% | NCI-H522 lung 98.6% and 78.1% | A549/ATCC NSCLC 97.2% and 71.4% | 786-0 renal 105% and 99.2% | COLO 205 colon 121% and 91.4% | DU-145 prostate 117% and 91.4% | K-562 leukemia 103% and 65.2% | MALME-3M melanoma 109% and 98.8% | MDA-MB-231 breast 95.9% and 75.4% | RXF 393 renal 108% and 84.8% | SF-268 CNS 105% and 86.9% | SF-295 CNS 89.4% | SF-539 CNS 102% and 96.1% | UACC-257 melanoma 108% and 95.4% | M14 melanoma 113% and 105%

Cc1cc(O)c2c(c1)C(=O)c1cc(O)cc(O)c1C2=O
inactive: NCI-H23 lung 71% and 91.7% | NCI-H226 lung 84.8% and 90.8% | NCI-H322M lung 94.6% and 107% | HOP-62 NSCLC 97.9% and 78.1% | NCI-H460 lung 98% and 102% | NCI-H522 lung 61% and 78.8% | A549/ATCC NSCLC 77.5% and 81.1% | 786-0 renal 74.6% and 83.3% | COLO 205 colon 102% and 96.7% | DU-145 prostate 87.2% and 104% | K-562 leukemia 75.9% and 87.9% | MALME-3M melanoma 54.4% and 94.1% | MDA-MB-231 breast 78.7% and 87.3% | RXF 393 renal 90.7% and 107% | SF-268 CNS 89.8% and 97.6% | SF-295 CNS 82.8% and 94.9% | SF-539 CNS 93.1% and 86% | UACC-257 melanoma 84.8% and 92.2% | M14 melanoma 110% and 93.6%
-3.28% (active) and 20.5% (inactive): HOP-92 NSCLC

Cn1c(=O)n(-c2ccc(C(C)(C)C#N)cc2)c2c3cc(-c4cnc5ccccc5c4)ccc3ncc21
7.45% (active) and 15.4% (inactive): NCI-H23 lung
inactive: K-562 leukemia 10.2% and 10.6% | MDA-MB-231 breast 19.3% and 20%
11.2% (inactive) and 7.46% (active): SF-268 CNS
15.3% (inactive) and 6.2% (active): DU-145 prostate
active: NCI-H226 lung 7.02% and 9.42% | NCI-H322M lung 1.14% and -0.589% | HOP-62 NSCLC 1.69% and 3.34% | NCI-H460 lung 3.03% and -9.04% | HOP-92 NSCLC -4.42% | NCI-H522 lung 2.87% and -9.46% | A549/ATCC NSCLC 0.549% and -9.22% | 786-0 renal 0.54% and -4.76% | COLO 205 colon -25% and -3.99% | MALME-3M melanoma -14.1% and -14.8% | RXF 393 renal -22.6% and -17.3% | SF-295 CNS -20.4% and -4.51% | SF-539 CNS -30.1% and -17.4% | UACC-257 melanoma -9.78% and -14.4% | M14 melanoma 7.18% and 0.962%

Cn1cc(-c2cc3c(Nc4ccc(CC(=O)Nc5cc(C(C)(C)C)on5)cc4)ncnc3[nH]2)cn1
active: NCI-H23 lung -34% and -14% | NCI-H226 lung -2.21% and -21.5% | NCI-H322M lung -15.1% and -11.4% | HOP-62 NSCLC -11.3% and -15.3% | NCI-H460 lung -4.56% and 3.41% | HOP-92 NSCLC 5.01% and -5.97% | NCI-H522 lung -35.7% and -46.8% | A549/ATCC NSCLC 4.17% and 8.31% | 786-0 renal 5.07% and 3.24% | COLO 205 colon -36.6% and -33.4% | DU-145 prostate -15% and -3.89% | K-562 leukemia 4.78% and 3.56% | MALME-3M melanoma -50.5% and -22.7% | MDA-MB-231 breast -6.46% and -3.49% | RXF 393 renal -51.7% and -45.7% | SF-268 CNS -27.7% and -23.3% | SF-295 CNS -0.861% and 7.57% | SF-539 CNS -49.9% and -49% | UACC-257 melanoma -11.9% and -15.9% | M14 melanoma -34.2% and -49.5%

NC(=O)C1CC2C=CC1C2 (stereo not given)
active: UACC-257 melanoma -24.1%
inactive: NCI-H23 lung 92.1% and 106% | NCI-H226 lung 97.7% and 98.9% | NCI-H322M lung 104% and 107% | HOP-62 NSCLC 91.2% and 98.4% | NCI-H460 lung 103% and 110% | HOP-92 NSCLC 101% and 94.5% | NCI-H522 lung 106% and 94.2% | A549/ATCC NSCLC 96.2% and 100% | 786-0 renal 98% and 116% | COLO 205 colon 96.8% and 120% | DU-145 prostate 114% and 115% | K-562 leukemia 103% and 93.9% | MALME-3M melanoma 69.2% and 124% | MDA-MB-231 breast 101% and 99.1% | RXF 393 renal 108% and 89.7% | SF-268 CNS 118% and 108% | SF-295 CNS 113% and 95.2% | SF-539 CNS 95.2% and 112% | M14 melanoma 106% and 87.4%
